# PubChem BioAssay (EPA / NIEHS)
# Where a structure was tested more than once in an assay, its records may differ in their call. Calls of active or inactive are those of the source. The calls were made as follows: active = hit-call score of the fitted dose curve at least 0.9, where 1 is the maximum; inactive = score below 0.9.
# Assay: BSK_SAg_SRB: Viability Assessment in the BioMAP Diversity Plus: SAg Assay (AID 2283096);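 also: cells read one day after compound addition; hits may be either gain or loss of signal compared with DMSO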
# Conditions: primary human HUVEC with PBMC
# How it was run: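 Human umbilical vein endothelial cells co-cultured with PBMC, read 24 h after compound dosing. Total protein measured by sulforhodamine B staining (0.1% SRB after 10% TCA fixation, absorbance 560 nm); bidirectional fit versus DMSO baseline.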
SMILES,outcome,AC50
Oc1cccc(O)c1,inactive,–
c1ccc2c(c1)Cc1ccccc1-2,inactive,–
CCN(CC)CCNc1ccc(CNC=O)c2sc3ccc(OC)cc3c(=O)c12,–,17.8 µM (active)
CC#C[C@]1(O)CC[C@H]2[C@@H]3CCC4=CC(=O)CCC4=C3[C@@H](c3ccc(N(C)C)cc3)C[C@@]21C,–,31.7 µM (active)
CCC(C)(C)C1CCC(O)CC1 (stereo unspecified),inactive,–
Cc1cc(C)c(O)c(C)c1,inactive,–
C#C[C@]1(O)CC[C@H]2[C@@H]3CCC4=CC(=O)CC[C@@H]4[C@H]3CC[C@@]21C,–,7.46 µM (active)
O=C(OCCOCCOC(=O)c1ccccc1)c1ccccc1,inactive,–
CCCCC(CC)COC(=O)CCCCC(=O)OCc1ccccc1 (stereo unspecified),inactive,–
O=[N+]([O-])c1ccc(O)cc1,inactive,–
C=C(C)C(=O)OCCC(F)(F)C(F)(F)C(F)(F)C(F)(F)C(F)(F)C(F)(F)F,inactive,–
NC(=O)N(O)[C@@H]1C=C[C@H](Oc2cccc(Oc3ccc(F)cc3)c2)C1,inactive,–
NC(=O)N1C(=O)C(C(=O)c2cc(Cl)cs2)c2cc(F)c(Cl)cc21 (stereo unspecified),–,20 µM (active)
COC(=O)CCCCC(=O)OC,inactive,–
CN(C)C=O,inactive,–
O=c1c(-c2ccc(O)cc2)coc2cc(O)ccc12,inactive,–
Cc1oc(-c2ccccc2)nc1CCOc1ccc(C[C@H](Nc2ccccc2C(=O)c2ccccc2)C(=O)O)cc1,–,18.8 µM (active)
N#C[C@@H]1CC(F)(F)CN1C(=O)CNC1CC2CCC(C1)N2c1ncccn1 (stereo partly specified),–,5.45 µM (active)
OCCC(F)(F)C(F)(F)C(F)(F)C(F)(F)C(F)(F)C(F)(F)F,inactive,53.1 µM (active)
c1ccc2c(c1)ccc1ccccc12,inactive,–
